uPA surface inh: cell surface uPA generation inhibition; cell surface uPA generation assay, qHTS; Potency, µM (series often up to 38.3 µM), for the others: at the highest dose activity change, negative = inhibition, usual class: inhibitors; 0.31% of 330,000 active; active = well fitted inhibition curve with a large enough effect; inconclusive = small, poorly fitted or top-dose-only effect; inactive = no such curve, though single readings can be large or run the other way; tested in mouse RAW 264.7 cells; also: potency is read from the fitted curve at half-maximal effect; nearly all actives have a fitted effect of over 55% in size
HT1080 IDH1KD tx: HT-1080 IDH1 knockdown cell toxicity (counter line); HT-1080 IDH1 knockdown viability, ATP luminescence, 48 h; AID 686971; Potency, µM (doses to about 46.1 µM), for inactives: top-dose activity, negative = toxicity, usual class: cytotoxic; 2% of 360,000 active;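 also: potency is read from the fitted curve at half-maximal effect; 0% = DMSO wells and -100% = cell-free medium wells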
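Knockdown cells (IDH1KD HT-1080) received compounds 2 h after plating at 750 cells/well and were kept 48 h at 37 °C in 5% FBS RPMI. A CellTiter-Glo luminescence read gave % activity for curve fitting.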
DT40 TDP1 no CPT: qHTS for Inhibitors of human tyrosyl-DNA phosphodiesterase 1 (TDP1): qHTS in cells in absence of CPT. Potency, µM (series often up to 46.2 µM), without a hit: top-dose activity change, negative = growth inhibition, most hits filed as inhibitors. DT40 Tdp1-/- hTDP1 cells, no CPT, ATP luminescence, 48 h. 15% of 420,000 active. AID 686978, 2013; also: potency is read from the fitted curve at half-maximal effect; nearly all actives have a fitted effect of over 55% in size
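DT40 Tdp1-/-;hTDP1 cells, no CPT (DMSO vehicle only), 400 cells/well; compounds pin-transferred; ≥48 hr, 37 °C; CellTiter-Glo 30 min RT dark, luminescence read.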
TDP1 cell CPT: DT40-hTDP1 cell growth loss with CPT | Potency, µM (series often up to 46.2 µM), for inactives: top-dose activity change, negative = growth inhibition, usual class: inhibitors | chicken DT40 Tdp1-/-;hTDP1 cells + 20 nM CPT, ATP luminescence, 48 h | 12% of 420,000 active; also: potency is read from the fitted curve at half-maximal effect; nearly all actives have a fitted effect of over 55% in size
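Cell growth measured by CellTiter-Glo luminescence after a minimum 48 h, 37 C compound exposure with 20 nM CPT in Tdp1-knockout DT40 cells stably expressing hTDP1, seeded 400/well; qHTS titration format.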
IL-1B inflam inh: inflammasome signaling inhibition, IL-1 beta readout; THP-1 LPS/ATP IL-1B secretion, AlphaLISA, 16 h; hits give low values; activity change, % at 57.5 µM; 4.7% of 360,000 active; AID 743279; in the data active = activity change below about -50%; inconclusive = mostly about -30% to -49%
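Secreted IL-1B measured by AlphaLISA bead assay after 16 h compound exposure of THP-1 cells; compounds (final up to 57.5 uM) added 1 h before LPS (250 ng/mL) and ATP (1.25 mM) stimulation; lower signal means less secretion.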
HT1080NT lethal: kills 2HG-producing HT-1080-NT fibrosarcoma cells; HT-1080-NT fibrosarcoma viability, CellTiter-Glo ATP luminescence, 48 h; Potency, µM (top dose mostly 46.1 µM), inactives show at the top dose activity, negative = less viability, usual class: cytotoxic; 1.6% of 360,000 active; AID 686970;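 also: NT is the 2HG producing partner of a matched IDH1 knockdown line; potency is read from the fitted curve at half-maximal effect; 0% = DMSO-treated cells and -100% = media-only wells without cells; nearly all actives have a fitted effect of over 55% in size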
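Fibrosarcoma NT cells, 750 per well in 5% FBS RPMI, were exposed to compound for 48 hours. Viability: CellTiter-Glo luminescence.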
The depositor's hits bear a star; ? = inconclusive; nt = not tested or not shown; ! = a repeat was not active; [ ] = remark or other dose. Most compounds without a hit are left out; they make up all but 19% or so of the library. Unless noted, calls follow the shape of the dose curve; as a rule, active = well fitted curve in the direction sought with a large enough effect; inconclusive = small, poorly fitted or top-dose-only effect, or another doubt; inactive = no such curve, though single readings can be large; an effect the other way counts as inactive or inconclusive. Unless noted, % is scaled to controls: 0 for no effect and ±100 for the full control effect.

SMILES | uPA surface inh | HT1080 IDH1KD tx | DT40 TDP1 no CPT | TDP1 cell CPT | IL-1B inflam inh | HT1080NT lethal
CC[C@]12C(=O)N(C)C[C@H]([C@@H]3C(=O)N(Cc4ccccc4)C(=O)[C@@H]31)N2C(=O)c1ccc(Br)cc1 | -5.7% | -9.7% | 0.7% | 9.3% | 11.2 | -1.5%
Cc1ccn2c(CNCC3OCCc4ccccc43)c(C(=O)N3CCCCCC3)nc2c1 (stereo not given) | -2.5% | -11.7% | ? | ? | -7.3 | -6.1%
CCOc1ccc(NC(=O)Cn2c(=O)cc(C)c3c(C)nn(-c4cccc(Cl)c4C)c32)cc1 | nt | nt | 13µM* | 25.9µM* | nt | nt
COC(=O)[C@@]1(Cc2ccc(OC)cc2)[C@H]2c3cc(C(=O)N4CCCC4)n(Cc4ccccc4)c3C[C@H]2CN1C(=O)c1ccccc1 | nt | ? | 16.4µM* | ? | -65.6* | -20.7%
Fc1ccc(-c2nn(-c3ccccc3)cc2CNCc2ccccc2)cc1 | -0.3% | 23.1µM* | ? | ? | -90.1* | 20.6µM*
COc1ccc2cc3[n+](cc2c1OC)CCc1cc2c(cc1-3)OCO2 | ? | ? | 2.31µM* | 3.66µM* | ? | ?
N#C/C(=C\c1ccccc1[N+](=O)[O-])C(=O)NC1CCCCC1 | -4.3% | 18.4µM* | 14.6µM* | ? | -71.5* | ?
CC(CNC(=O)Cn1ccc2cc(S(=O)(=O)N3CCCCCC3)ccc21)c1ccccc1 (stereo not given) | nt | nt | ? | 16.4µM* | nt | nt
CC(COc1ccccc1)NN (stereo not given) | nt | nt | -6.0% | -3.8% | nt | nt
Cc1ccc(S(=O)(=O)N2CCN(CC(=O)NC3CCCc4ccccc43)CC2)cc1C (stereo not given) | 0.5% | -15.2% | 18.4µM* | ? | -54.0*! | -2.6%
Cc1cccn2c(=O)cc(COc3ccc(NC(=O)C(C)C)cc3)nc12 | nt | nt | 2.2% | 4.3% | nt | nt
COC(=O)C[C@@H]1C=C[C@H](NC(=O)c2cnccn2)[C@@H](CO)O1 | nt | 25.4% | 4.7% | -2.1% | 20.4 | 14.7%
CCCCCCNC(=O)CCCCCNS(=O)(=O)c1ccc(OC)cc1 | 8.0% | -2.1% | ? | 18.4µM* | -24.2 | -2.8%
COc1ccc(NC(=S)Nc2cccc(C(F)(F)F)c2)c(C)c1 | 3.3% | 2.0% | -13.2% | -27.7% | -10.4 | 12.0%
Cc1ccc(NC(=O)C(=O)NCC(c2cccnc2)N2CCN(Cc3ccccc3)CC2)cc1 (stereo not given) | nt | nt | 18.4µM* | 23.1µM* | nt | nt
N#Cc1ccccc1S(=O)(=O)N1CCC(C(=O)NCc2ccccc2CN2CCCC2)CC1 | -1.0% | 8.6% | -24.5% | -29.9% | -13.1 | -11.5%
Cc1cccc(COCC(Cc2ccccc2)N2CCN(C(=O)c3cccc(C)c3)CCC2=O)c1 (stereo not given) | -1.8% | -7.7% | ? | ? | -26.9 | -6.4%
O=C(CSc1nc(-c2cccc(F)c2)[nH]c1-c1ccccc1)Nc1ccc2c(c1)OCCO2 | nt | nt | 11.6µM* | 14.6µM* | nt | nt
O=C1CC(c2ccsc2)c2ccc3ccccc3c2N1 (stereo not given) | 4.9% | -16.4% | ? | -2.9% | 21.0 | -16.0%
Cc1ccc(C2(C(=O)N3CCC(n4nc(-c5ccccc5)oc4=O)CC3)CC2)cc1 | 12.7% | -1.3% | ? | ? | -4.3 | 0.1%
Cc1cc(Br)ccc1NC(=O)CN(C)Cc1cccs1 | -1.5% | 10.4% | ? | -24.8% | -16.2 | 15.1%
Cc1nc2cc(NC(=O)C3CC34CCN(Cc3ccc(O)c(Cl)c3)CC4)ccc2s1 (stereo not given) | nt | nt | -12.6% | 5.7% | nt | nt
COc1cccc(/C=C/C(=O)OCC(=O)Nc2nnc(-c3ccccc3)o2)c1 | -3.0% | ? | -2.8% | -4.4% | 22.0 | -28.1%
CN(C)C=NC(=O)c1cn(-c2ccc(F)cc2)c(=O)c2ccccc12 | 2.7% | 1.5% | ? | 2.7% | 15.2 | 3.0%
O=C(CN1CCC(Cc2ccccc2)CC1)NCCc1ccc(F)cc1 | -4.4% | -20.5% | -28.2% | 1.7% | -68.8* | -12.0%
SMILES | uPA surface inh | HT1080 IDH1KD tx | DT40 TDP1 no CPT | TDP1 cell CPT | IL-1B inflam inh | HT1080NT lethal
Cc1cc(C)c2[nH]c(=O)c(CN(CC3CCCO3)S(=O)(=O)c3ccc4c(c3)OCCO4)cc2c1 (stereo not given) | 4.8% | 4.6% | 23.1µM* | ? | ? | 19.8%
CCc1ccc(NC(=O)CCc2nnc3ccc(N4CCC5(CC4)OCCO5)nn23)cc1 | 5.2% | -5.4% | 3.3% | -11.8% | -2.8 | 2.5%
COc1cc(CN2CCNC(=O)C2CC(=O)NC2CCC2)cc(OC)c1 (stereo not given) | 2.3% | 3.2% | 5.6% | -5.3% | 8.2 | 5.8%
COc1ccc(N(CC(=O)N/N=C(\C)c2ccc(OC)c(OC)c2)S(=O)(=O)c2ccccc2)cc1 | -8.4% | ? | 0.5% | 9.0% | 2.1 | ?
Cc1ccnc2ccc(Br)cc12 | nt | nt | -21.1% | -24.8% | nt | nt
CC(C)C[C@H]1CN([C@@H](CC(C)C)CN2CCC[C@H]2CN2C(=O)C(=O)NC[C@@H]2Cc2ccc(O)cc2)C(=O)C(=O)N1CCc1ccccc1 | nt | -6.5% | ? | ? | ? | -21.4%
CC1CCCN(c2nc3c(c(=O)n(C)c(=O)n3C)n2Cc2ccccc2)C1 (stereo not given) | -4.0% | 24.2% | 23.1µM* | ? | 72.1 | 11.7%
CN(C)C(CNC(=O)c1ccc2c(=O)n(-c3ccccc3F)c(=S)[nH]c2c1)Cc1ccccc1 (stereo not given) | -6.5% | -24.7% | 18.4µM* | 25.9µM* | -15.9 | 0.0%
O=C1CSC(=S)N1Nc1ccccc1 | 1.0% | 5.8µM* | -14.2% | -14.0% | -13.3 | ?
CC(=O)c1ccc(Nc2nc(C(N)C(C)C)cs2)cc1 (stereo not given) | nt | 0.0% | ? | ? | ? | 0.6%
COc1ccccc1/C=C(/C#N)C(=O)O | -1.6% | ? | -21.3% | 4.4% | -7.1 | -28.1%
COc1cccc(-c2cc(C(F)(F)F)nc(-n3cncn3)n2)c1 | nt | 11.1% | -23.4% | -13.7% | -22.8 | -0.3%
O=C(c1ccccc1)c1ccc(OCC(O)CNCc2ccc(Cl)cc2)cc1 (stereo not given) | 1.0% | -14.3% | ? | ? | -60.5* | -10.1%
CCOC(=O)C(C)NC(=O)CCc1nnc2ccc(N3CCC(C)CC3)nn12 (stereo not given) | -4.7% | -12.0% | ? | ? | -97.0* | -11.2%
COc1ccc(Nc2nc(Nc3ccc(OC)cc3OC)nc(N3CCN(C)CC3)n2)c(OC)c1 | -16.2% | -11.6% | 16.4µM* | ? | nt | -22.9%
COc1ccccc1CNC(=O)C1CCN(c2nnc(C)c3c(C)n(-c4ccccc4)nc23)CC1 | nt | nt | -22.5% | 16.4% | nt | nt
COc1cc(S(=O)(=O)Nc2ccc(C)cc2)ccc1N=Cc1c(C)[nH]n(-c2ccccc2)c1=O | -6.1% | -20.4% | ? | 9.2µM* | ? | -13.1%
O=C(Nc1ccccc1C(=O)N1CCCCC1)c1cc(F)c(F)cc1Cl | -4.1% | -25.7% | -4.7% | -2.2% | -2.7 | 2.0%

Screening results deposited in PubChem BioAssay by National Center for Advancing Translational Sciences (NCATS).
